Reference: PubChem BioAssay AID1159580 (chemical genetic matrix, 2015)
Out of some 5,500 compounds screened, about 2,000 (36%) were called active. Inconclusive results (about 18%) are left out. Rule as the data show it: active = normalized growth mostly below about 0.91 (no sharp cut-off); inconclusive = no clear call, values can overlap the other calls; inactive = mostly above about 0.92. Some of the results follow.

Assay: chemical genetic growth profiling, strain panel (AID 1159580);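 also: tested at 20 µM; growth read once vehicle control cultures reached saturation at 30 °C; 1 = growth at the plate median or of vehicle wells; lower values mean less growth of the strain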
Conditions: S. cerevisiae deletion strains, growth OD
[1] = locus YAL040C, strain CLN3, stronger effect = lower value
[2] = locus YCL061C, strain MRC1 (second series), stronger effect = lower value
[3] = locus YDR363W, strain ESC2, stronger effect = lower value
[4] = locus YER002W, strain NOP16, stronger effect = lower value
[5] = locus YNL128W, strain TEP1, stronger effect = lower value
[6] = locus YNL175C, strain NOP13, stronger effect = lower value
[7] = locus YNL197C, strain WHI3, stronger effect = lower value
[8] = locus YNL224C, strain SQS1, stronger effect = lower value
[9] = locus YNL322C, strain KRE1, stronger effect = lower value
[10] = locus YOR083W, strain WHI5 (second series), stronger effect = lower value
[11] = locus YPL055C, strain LGE1, stronger effect = lower value

Measured: normalized growth

Clc1ccc(Cn2c(CN3CCCC3)nc3ccccc32)cc1
inactive: [1] 1.01 | [2] 0.996 | locus YDR150W, strain NUM1, stronger effect = lower value 0.996 | [3] 0.999 | [4] 1.01 | [5] 1.04 | [6] 1.02 | [7] 1.04 | [8] 1.02 | [9] 0.989 | [10] 1.02 | [11] 0.932

COc1ccc2c(c1)c(CC(=O)O)c(C)n2Cc1ccc(F)cc1
inactive: [1] 0.985 | [2] 1.01 | [3] 1 | [4] 0.999 | locus YGR078C, strain PAC10, stronger effect = lower value 1.01 | locus YMR307W, strain GAS1, stronger effect = lower value 0.99 | [5] 0.993 | [6] 1 | [7] 0.991 | [8] 0.985 | [9] 1.01 | [10] 1.02 | [11] 1.01 | locus YPL241C, strain CIN2, stronger effect = lower value 1.01
